Screens (PubChem BioAssay)
MsrA act: bovine MsrA enzyme activators, primary screen, biochemical, absorbance, HTS; Methionine sulfoxide reductase A (Bos taurus); purified bovine MsrA, absorbance read-out; activation, % at 10.6 µM; 360,000 tested, 0.3% active; AID 602163, 2012; in the data active means activation above about 7.5%
HTR2A ag: mouse Htr2a agonists via beta-arrestin recruitment, primary screen, cell-based, luminescence; 5-hydroxytryptamine receptor 2A (Mus musculus), P35363; CHO-K1 mHTR2A beta-arrestin complementation; percent of 30 µM serotonin response; activation, % at 7.6 µM; 360,000 tested, 0.66% active;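 active means activation above a run cutoff, the mean activation of all tested compounds plus 3 SD, cut at about 14% in these data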
MsrA inh: bovine MsrA enzyme inhibitors, primary screen, biochemical, absorbance, HTS. Methionine sulfoxide reductase A (Bos taurus). purified bovine MsrA, absorbance read-out. inhibition, % at 15.5 µM. 360,000 tested, 0.75% active; in the data active means inhibition above about 4.5%
NPR1 activator: GC-A stimulated cGMP production enhancers – HEK293 GC-A cells, cGMP TR-FRET, EC30 ANP, primary screen; Atrial natriuretic peptide receptor 1 (Homo sapiens), P16066; 0% at EC30 ANP, 100% saturating ANP; activation, % at 10 µM; 370,000 tested, 0.14% active; in the data active means activation above about 40%
GC-B act: human GC-B receptor activators, primary screen, HEK293 GC-B cells, cGMP TR-FRET, EC30 CNP | Atrial natriuretic peptide receptor 2 (Homo sapiens), P20594 | activation, % at 10 µM | 0% at EC30 CNP, 100% saturating CNP | 370,000 tested, 0.11% active | AID 1920062, 2024;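 active means activation at 10 µM reaching about 35% in either raw or pattern-adjusted values, limit read from the data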
A number is an active result; n = inactive; x = no result given. Rows were chosen to be rich in hits. Some 1.8% of all compounds tested hit in one or more screens of this group.

SMILES | MsrA act | HTR2A ag | MsrA inh | NPR1 activator | GC-B act
COC(=O)[C@]12C[C@H](CC(=O)N3CCC(c4ccccc4)CC3)C(=O)N(Cc3ccc(Cl)cc3Cl)C1=C[C@H](C1CCCC1)O[C@@H]2C | x | x | x | n | n
C=CCN1C(=O)[C@@H](CC(=O)NCCCC)[C@]2(C(=O)OCC)CCCCC/C=C/12 | x | x | x | n | n
O=C1OCCC1Sc1nnnn1-c1ccccc1 (stereo not given) | n | n | n | n | n
CC(C)n1cc(/C=C(\C#N)S(=O)(=O)c2ccccc2)c2ccccc21 | n | n | n | n | 51.0
COCC(=O)/C=C1\Sc2ccccc2N1C | n | n | 5.1 | n | n
COc1ccc(/C=C\c2nc(=O)c3ccccc3o2)cc1 | n | n | 4.7 | n | n
COCc1cccc(-c2cc(C(=O)OC)c3n(c2=O)CCC3)c1 | x | x | x | n | n
CCN1CCCC1CNC(=O)C(=O)NC(C)C (stereo not given) | n | n | n | n | n
CCN(CC)c1ccc(C(=C2C=CC(=[N+](CC)CC)C=C2)c2ccccc2)cc1 | n | n | n | n | 39
Cc1ccc2nc(-c3ccc(Cl)cc3)c(Cc3cccc(F)c3)n2c1 | x | x | n | n | 36
COc1cc2c(cc1OC)-c1cc(OCc3ccccc3Cl)nc(=O)n1CC2 | n | 19 | n | n | n
CCCCNC(=O)C[C@H]1C[C@@]2(C(=O)OCC)CCCC3=C2N(CCC3)C1=O | x | x | x | n | n
Cc1ccc(-c2nc3cnccn3c2Nc2ccc3c(c2)OCO3)cc1 | n | n | n | 50.8 | 50.1
COc1ccc(CC(=O)NCc2n[nH]c(=S)n2-c2ccccc2OC)cc1 | n | n | n | n | n
CC(C)c1ccc(/C=c2\sc3nc(-c4ccncc4)nn3c2=O)cc1 | n | n | n | 41.0 | n
N#CCCN1CCN(C(=S)c2ccc(-c3cc(Cl)ccc3Cl)o2)CC1 | n | n | n | n | 97
C=CCN1[C@H](C#N)[C@@H](c2ccc(C#Cc3ccccc3OC)cc2)[C@H]1CO | x | x | x | n | n
CN1c2ccsc2/C(=N/NC(=O)c2c(F)cccc2F)CS1(=O)=O | n | n | n | n | n
CC(C)C(=O)Nc1cc(C(F)(F)F)ccc1N1CCOCC1 | n | n | n | n | n
CN(C)c1ccc(/C=C(\NC(=O)c2ccccc2)C(=O)NCc2ccncc2)cc1 | n | n | 4.7 | n | n
CCN(C(=O)CN1C(=O)NC2(CCc3ccccc32)C1=O)C1CCS(=O)(=O)C1 (stereo not given) | n | n | n | n | n
CCOc1ccc(-n2c(SCC(=O)Nc3cc(C)on3)nc3c([nH]c4ccccc43)c2=O)cc1 | n | n | n | 71.5 | n
CC(=O)N(c1ccccc1)c1nc(/C=C/C(=O)Nc2c(C)cc(C)cc2C)cs1 | n | n | n | 40.4 | 43.2
Cc1ccc(CNC(=O)c2cc(C3CC3)nc3c2cnn3C(C)C)cc1 | n | n | n | 40 | 50
CCCCOc1cccc(C(=O)NCCc2ccccc2-c2ccccc2CCC(=O)NCc2ccccc2)c1 | x | x | x | n | n
SMILES | MsrA act | HTR2A ag | MsrA inh | NPR1 activator | GC-B act
Cc1cnc(NC(=O)CSc2nnc(COc3c(C)cccc3C)o2)s1 | n | n | n | n | 96.8
COC(=O)/C=C1\OCc2cc(OC)c(OC)cc21 | x | n | n | n | n
Fc1cccc(Cl)c1CN1CCN(c2ncc(Cc3ccccc3)cn2)CC1 | x | x | n | n | n
CS(=O)(=O)c1nc(-c2ccc(F)cc2)cc(C(F)(F)F)n1 | n | n | n | 72 | n
CCC(CC)=NNc1ccc([N+](=O)[O-])cc1[N+](=O)[O-] | n | n | n | n | n
Cc1ccc(-n2c(SCC(=O)Nc3cc(C)on3)nc3c([nH]c4ccccc43)c2=O)cc1 | n | n | n | 78.8 | n
CC1CCN(C2(O)C(=O)Nc3ccc([N+](=O)[O-])cc32)CC1 (stereo not given) | n | n | 6.6 | n | n
C[C@H](O)Cc1cn(-c2cc3cc(C#Cc4ccsc4)ccc3oc2=O)nn1 | n | n | n | 46.8 | n
COc1ccc(C(=O)OCCCN(C)C2CN(Cc3cn(Cc4ccccc4F)nn3)S(=O)(=O)C2)cc1OC (stereo not given) | x | x | x | n | n
O=C(Nc1nc2ccccc2s1)c1cccc(N2C(=O)CCC2=O)c1 | n | n | n | 43.7 | n
COC(=O)[C@@]12CCCCC3=C1N(CCC3)C(=O)[C@H]2CC(=O)N1CCOCC1 | x | x | x | n | n
CN1C(=O)C[C@@](C#N)(C(=O)N2CCCC2)[C@H]1c1ccccc1 | x | x | x | n | n
CCOC(=O)N1CCN(c2ccc(C(C)=O)cc2F)CC1C (stereo not given) | n | n | 4.6 | n | n
N#Cc1ccc(-c2cccnc2)nc1SCc1ccc(Cl)cc1Cl | n | n | n | n | 42.0
C=CCSc1nnc2nc3c(nn12)c1cc(C)ccc1n3CC=C | n | n | n | 50.3 | 51.3
Nc1nc(=S)c2ncn(C3CCCCC3)c2[nH]1 | n | n | 4.6 | n | n
CCCCCCCCN1C(=O)[C@@H](CC(=O)NCCCCc2ccccc2)C[C@@]2(C(=O)OC)C1=C[C@H](COCc1ccccc1)O[C@@H]2C | x | x | x | n | n
C#CCN(C1CC1)S(=O)(=O)c1ccccc1Br | x | x | x | n | n
CN(Cc1ccccc1)CC(O)COc1ccc(CNCCCOc2cccnc2)cc1 (stereo not given) | n | n | n | n | n
CN(N=Nc1nc[nH]c1C(N)=O)C1CCCCC1 | n | n | 4.6 | n | n
CN(C)N=Nc1nc[nH]c1C(N)=O | n | n | n | n | n
O=[N+]([O-])c1nn(-c2ccc(Cl)cc2)n(O)c1=NCc1cccnc1 | n | n | n | 40.8 | n
COc1ccc(Nc2nc3c(C)cccc3cc2C#N)cc1 | n | n | n | n | n
COc1ccc(S[C@]2(C(=O)N3CCN(c4ncccn4)CC3)CC(=O)N(c3ccc4ccccc4c3)[C@@H]2c2ccc(OC)cc2)cc1 | x | x | x | n | n
CCNC(=S)N1CCc2ccccc2C1 | n | n | n | n | n
O=C(c1ccc(F)cc1)C1CCN(c2ncnc3sccc23)CC1 | x | x | x | n | n
Cc1ccc(CNc2nc(-c3cccs3)nc3ccccc23)cc1 | n | n | n | n | 39.2
CCOC(=O)CNC(=O)CSc1nnc(-c2cccc(C)c2)n1-c1ccc(OC)cc1 | n | n | n | n | n
CC(=O)c1sc(C(C)(C)C)cc1NC(=O)c1ccccc1C(=O)O | n | n | n | 47 | n
Cc1cc(N2CCN(C(=O)Oc3ccc(C(F)(F)F)cc3)CC2)c2ccccc2n1 | x | x | x | n | n
